Drawing on article PMC7819943, “Rice protein-binding microarrays: a tool to detect cis-acting elements near promoter regions in rice”, this text covers binding signal for 44 sequences.

In all, about 35,000 sequences were measured (“fluorescence intensity (a.u.)”: median about 10,000, highest 2% from about 52,000 on). For the sample, the highest values were picked, then their nearest neighbours and some sequences at random.

The assay concerns the target T1, OsWOX13 (Oryza sativa, UniProt Q5QMM3 1-267).
T1 sequence: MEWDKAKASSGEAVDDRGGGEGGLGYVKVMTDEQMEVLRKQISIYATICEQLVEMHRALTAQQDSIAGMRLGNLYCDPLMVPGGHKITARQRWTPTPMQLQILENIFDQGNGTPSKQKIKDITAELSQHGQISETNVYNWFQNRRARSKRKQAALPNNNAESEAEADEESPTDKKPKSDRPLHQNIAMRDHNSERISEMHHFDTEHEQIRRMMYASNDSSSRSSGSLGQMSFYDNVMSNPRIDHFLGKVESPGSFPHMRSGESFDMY
Put plainly: protein-binding microarray (RPBM); PBS, 2% BSA, 51.3 ng/ul salmon testes DNA, 50 uM zinc acetate, 200 nM TF, 25 C, 1 h; high values mean tight binding. To be noted: protein: recombinant; tags: N-terminal polyhistidine and DsRed monomer fusion (pET32a); label: CyDye5-dUTP incorporated in the synthesized complementary strand; 3' TTTTT single-stranded linker to array surface; dsDNA, one strand shown. The method, boiled down:
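Ni–NTA purification followed expression in E. coli BL21-CodonPlus of transcription factors fused N-terminally to a polyhistidine tag and DsRed. At 200 nM in PBS with 2% BSA, salmon testes DNA and 50 µM zinc acetate, the protein was incubated for 1 h at 25 °C with a custom Agilent array that had been primer-extended with Cy5-dUTP and blocked with 2% BSA. After washing, the array was read on an Axon 4000B scanner. The binding signal is per-feature fluorescence intensity in arbitrary units.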
Consider “CATTGATTGGATCGTACGCTTGTGTTGCATGACCAATGATCGGAGTCACCTAGTGCAG”, for which the binding signal is 44200 fluorescence intensity (a.u.).

Regarding “GGTAAATATAATAAATTATTGATCTAACAACTTGAAATTACGGAGTCACCTAGTGCAG”, the binding signal is 3460 fluorescence intensity (a.u.).

For the sequence “CATGATAGATCAGGCAGAGAGCAGATCAGAGCAAGCATGTCGGAGTCACCTAGTGCAG”, the binding signal was 11800 fluorescence intensity (a.u.).

For the sequence “TCGAGATGGATAATTAGATTGATTGATTGGCCGATAGCCCCGGAGTCACCTAGTGCAG”, the binding signal was 65100 fluorescence intensity (a.u.).

With “GATCGATTTGGTTTTGTTGATTTGATCTGGCCGGACAAGGCGGAGTCACCTAGTGCAG”, the binding signal is 3980 fluorescence intensity (a.u.).

In the case of “AAAATTATGGATTGGATGATTAATCACTGATAGGTAGTACCGGAGTCACCTAGTGCAG”, the binding signal is 56900 fluorescence intensity (a.u.).

In the case of “ATGGTTGATTGATTGCATATATTTGAACAAATGATCTTTGCGGAGTCACCTAGTGCAG”, the binding signal was 65500 fluorescence intensity (a.u.).

As to “AACCATGTTTGACTCAACATAATTAGTGCGACAAACCGCACGGAGTCACCTAGTGCAG”, the binding signal is 4590 fluorescence intensity (a.u.).

Regarding “TTATAATTAGTATTTTCATTGTTGTTAGATGATAAAACATCGGAGTCACCTAGTGCAG”, the binding signal was 17500 fluorescence intensity (a.u.).

In the case of “GCAATAATTAATAAGGCTCTAGGATAATTCAAATGGTTTTCGGAGTCACCTAGTGCAG”, the binding signal is 9520 fluorescence intensity (a.u.).

Regarding “AGAGTTGTAATTAACCTTTTCAGGTTGTATTGACTGCAAGCGGAGTCACCTAGTGCAG”, the binding signal is 3760 fluorescence intensity (a.u.).

“GTTTTAGCTAATATTTAATTAATCATGTGCTAATGAGCTACGGAGTCACCTAGTGCAG”: the binding signal is 8590 fluorescence intensity (a.u.).

Consider “TCATTAACACATAATTAATTAAGTACTCCCTCCGTATTTTCGGAGTCACCTAGTGCAG”, for which the binding signal is 20200 fluorescence intensity (a.u.).

Consider “TCCTGTAACAGAATTGGAAAACCCAATCTGGCGACGGCTGCGGAGTCACCTAGTGCAG”, for which the binding signal was 9790 fluorescence intensity (a.u.).

“AGAATGGTGATTAACTATTGGTGTTAATTAATTTGCTGCACGGAGTCACCTAGTGCAG”: the binding signal was 31000 fluorescence intensity (a.u.).

As for “TATCATCAATCCGCTAATTAACTGACAACGCATATTGGAGCGGAGTCACCTAGTGCAG”, the binding signal was 29400 fluorescence intensity (a.u.).

Turning to “AAGATAATGATGTAGACACGCAATCTGCGCGGGCCCACCACGGAGTCACCTAGTGCAG”, the binding signal is 6040 fluorescence intensity (a.u.).

Turning to “GTAGATAATTAAATCGGATTAGCATTAGATAATCAAGCAACGGAGTCACCTAGTGCAG”, the binding signal was 37000 fluorescence intensity (a.u.).

With “TGGCCAAATTCTGTCAATTGCATTTGATGGAGCTGGGCTTCGGAGTCACCTAGTGCAG”, the binding signal was 11200 fluorescence intensity (a.u.).

For the sequence “GAACAGGTAATTTAAAATTGATGGAGTTCATAGGATGTCACGGAGTCACCTAGTGCAG”, the binding signal was 24200 fluorescence intensity (a.u.).

Regarding “TTACTTAATTACTATAGATAATTAGTTGATTAGTGTTACTCGGAGTCACCTAGTGCAG”, the binding signal is 45000 fluorescence intensity (a.u.).

For the sequence “AGTGTAATTAACTTTCTTCTTCTCTCCAACTGCTTCAGCTCGGAGTCACCTAGTGCAG”, the binding signal was 11200 fluorescence intensity (a.u.).

With “AAAATTTAATTGATTATATGCTAATAACTTTCTTGTTTTGCGGAGTCACCTAGTGCAG”, the binding signal is 51600 fluorescence intensity (a.u.).

“CTGATTGAAATTGAAAGTTTGATTGAAATTGAAACGATGCCGGAGTCACCTAGTGCAG”: the binding signal is 65300 fluorescence intensity (a.u.).

Turning to “ATAATATTTAATATTTAATTAATTATGTGCTAATAAATCGCGGAGTCACCTAGTGCAG”, the binding signal was 14300 fluorescence intensity (a.u.).

As for “AAATTTTAAATTTTAGTAAAATTTGTTCGGTCTTTCTCTCCGGAGTCACCTAGTGCAG”, the binding signal was 5920 fluorescence intensity (a.u.).

Regarding “TTGTAAATGACTGATTTGGATGTGAATTAATCGTTGTTGTCGGAGTCACCTAGTGCAG”, the binding signal was 28400 fluorescence intensity (a.u.).

On to “AGCCTAATTAATACATAATTAGCACATGTTTACTGTAGCACGGAGTCACCTAGTGCAG”, for which the binding signal is 55100 fluorescence intensity (a.u.).

On to “CTGTATATTGATTGATTGGTTATTCGCAAGAAACATGACTCGGAGTCACCTAGTGCAG”, for which the binding signal is 65100 fluorescence intensity (a.u.).

In the case of “TATGATATGTCAAATCCTATAATTTCTTCGTCCCAAAATGCGGAGTCACCTAGTGCAG”, the binding signal is 3440 fluorescence intensity (a.u.).

With “GGTTTAAATTTTAAAAGTTTGATCAAATATTATCCTAAACCGGAGTCACCTAGTGCAG”, the binding signal is 4900 fluorescence intensity (a.u.).

With “AGTGATTATTTATTGGAGTACGATTGAGACCCTTGGTACGCGGAGTCACCTAGTGCAG”, the binding signal was 33400 fluorescence intensity (a.u.).

As for “TGGGATAATTAACTCGTAATGATCCCCAAATGCGTGCGTACGGAGTCACCTAGTGCAG”, the binding signal was 28300 fluorescence intensity (a.u.).

On to “CCGGTCTCCAAATCTTTATTAATTGCTTCCTCAAAACCCCCGGAGTCACCTAGTGCAG”, for which the binding signal was 3980 fluorescence intensity (a.u.).

Take “CGTTTAATTGTGTATATATATAGCCACATTAAAGTACACACGGAGTCACCTAGTGCAG”: the binding signal is 11100 fluorescence intensity (a.u.).

In the case of “TTGCATGTTTGTGGATTGATACATTAGATATTGATCTATCCGGAGTCACCTAGTGCAG”, the binding signal is 3540 fluorescence intensity (a.u.).

Turning to “TATGATTTATAAATTAATGGATTTAAAGTTTTAAGTTAATCGGAGTCACCTAGTGCAG”, the binding signal was 43900 fluorescence intensity (a.u.).

With “AAAAGAAGTTAATTATAATTAATTGTGATAAGAGGATAGACGGAGTCACCTAGTGCAG”, the binding signal is 29400 fluorescence intensity (a.u.).

As for “CACTCTTGCATTTCTTTGATTGCAAATTTCCAAGGCAGAACGGAGTCACCTAGTGCAG”, the binding signal was 5250 fluorescence intensity (a.u.).

Consider “CTTGGCTGAAACAAATCAATTAACATCACAAACAGGAGAACGGAGTCACCTAGTGCAG”, for which the binding signal is 11300 fluorescence intensity (a.u.).

In the case of “GTGATGATTTATTTTCGAACTATCTAGCTATTTATCTAGACGGAGTCACCTAGTGCAG”, the binding signal was 9370 fluorescence intensity (a.u.).

Take “ATGATGAGATTGAGGTTGATATAGATAGCTTTGATGTTGACGGAGTCACCTAGTGCAG”: the binding signal was 23200 fluorescence intensity (a.u.).

For “TTTTGAAATTTCAGATTATTTTGTGTGGTTTTGTAATTTGCGGAGTCACCTAGTGCAG”, the binding signal was 4570 fluorescence intensity (a.u.).

For the sequence “ATGTGTCAATTAATTATTTGCCACTCGCTGTCTATGACATCGGAGTCACCTAGTGCAG”, the binding signal was 28300 fluorescence intensity (a.u.).
